Source: PubChem BioAssay (EPA / NIEHS)
Active and inactive are the calls of the source. How the source made its calls: active means hit-call score of the fitted dose curve at least 0.9, where 1 is the maximum; inactive means score below 0.9.

Experiments:
[1] = ATG_CRE_CIS: Attagene CIS-FACTORIAL HepG2 Assay for human cAMP Responsive Element (CRE) binding protein 3 (AID 2282926); conditions: HepG2 CRE cis-reporter, Attagene multiplexed mRNA; actives raise or lower the signal
Method in brief: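 Endogenous transcription factor activity read via CRE-regulated reporter transcripts in transfected HepG2 cells. After 24 h exposure, RNA was reverse-transcribed, amplified, fluorescently labelled and sized by capillary electrophoresis; gain or loss fitted against DMSO.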

[2] = target: CCAAT/enhancer-binding protein beta (Homo sapiens) (UniProt P17676); experiment: ATG_C_EBP_CIS: Attagene CIS-FACTORIAL HepG2 Assay for human CCAAT/Enhancer Binding Protein (C/EBP) beta (AID 2282927); conditions: HepG2 Attagene cis-factorial transcription factor reporter; actives raise or lower the signal
Method in brief: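 HepG2, transient MRTU transfection, 24 h treatment. RT-PCR plus CE fluorescence; DMSO negative control, bidirectional fit.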

[3] = ATG_CMV_CIS: Attagene CIS-FACTORIAL HepG2 Assay for human CMV (Internal Marker) (AID 2282928); conditions: HepG2 CMV promoter reporter, transcription factor profiling; actives raise or lower the signal;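 further: endpoint acts as a background internal control marker rather than a target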
Method in brief: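 24 h chemical treatment, HepG2 with transient multi-reporter transfection; RNA → oligo(dT) RT → PCR → 6-FAM extension → HpaI digest → CE fluorescence. Bidirectional fit, DMSO negative control.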

[4] = ATG_DR4_LXR_CIS: Attagene CIS-FACTORIAL HepG2 Assay for human Liver X Receptor (LXR), DR4 submotif (AID 2282929); conditions: HepG2 Attagene DR4 cis-reporter, mRNA transcription; actives raise or lower the signal
Method in brief: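 HepG2 cells were transiently transfected with multiple cis-regulated reporter units and dosed for 24 hours. The DR4 reporter mRNA was quantified by RT-PCR, 6-FAM labelling and capillary electrophoresis. Bidirectional fits used DMSO as baseline.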

[5] = target: Aryl hydrocarbon receptor (Homo sapiens) (UniProt P35869); experiment: ATG_Ahr_CIS: Attagene CIS-FACTORIAL HepG2 Assay for human Aryl Hydrocarbon Receptor (Ahr) (AID 2282930); conditions: HepG2 AhR cis-factorial reporter transcription; actives raise or lower the signal
Method in brief: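 Endogenous factor activity is tracked through cis-promoter reporter units transfected into HepG2 cells. Transcript levels at 24 h are read by fluorescent RT-PCR and capillary electrophoresis, with activity in either direction scored relative to DMSO.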

[6] = ATG_AP_1_CIS: Attagene CIS-FACTORIAL HepG2 Assay for human Activator Protein 1 (AP-1) (AID 2282931); conditions: HepG2 Attagene cis-factorial AP-1 reporter mRNA; actives raise or lower the signal
Method in brief: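 HepG2 cells transiently transfected with cis-element-driven reporter transcription units, dosed for 24 hours. Reporter mRNA measured by RT-PCR, 6-FAM labelling, HpaI digestion and capillary electrophoresis. Bidirectional fitting against DMSO baseline.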

[7] = ATG_AP_2_CIS: Attagene CIS-FACTORIAL HepG2 Assay for human Activator Protein 2 (AP-2) (AID 2282932); conditions: HepG2 AP-2 cis-reporter, Attagene transcription factor profiling; actives raise or lower the signal
Method in brief: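 Read-out: fluorescent reporter mRNA via RT-PCR and capillary electrophoresis, 24 h post-dose in transiently transfected HepG2. Endogenous factors drive cis-promoter reporters; gain or loss of signal fitted bidirectionally against DMSO.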

[8] = ATG_BRE_CIS: Attagene CIS-FACTORIAL HepG2 Assay for human Bone Morphogenetic Protein (BMP) Response Element (BRE) (AID 2282933); conditions: HepG2 BMP response element reporter, Attagene transcription factor profiling; actives raise or lower the signal
Method in brief: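 HepG2 cells transiently transfected with multiplexed cis-element reporter units were dosed with chemical for 24 h. Reporter mRNA was measured by RT-PCR with fluorescent labelling, HpaI digestion and capillary electrophoresis; bidirectional fitting relative to DMSO.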

[9] = target: Retinoic acid receptor alpha (Homo sapiens) (UniProt P10276); experiment: ATG_DR5_RAR_CIS: Attagene CIS-FACTORIAL HepG2 Assay for human Retinoic Acid Receptor Alpha (RARE), DR5 submotif (AID 2282934); conditions: HepG2 Attagene cis-factorial RARE DR5 reporter, mRNA; actives raise or lower the signal
Method in brief: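 After 24 h of chemical exposure, transiently transfected HepG2 cells were lysed for total RNA; the DR5-regulated reporter transcript was quantified via RT-PCR and capillary electrophoresis, with activity fitted bidirectionally against DMSO.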

[10] = target: Transcription factor E2F1 (Homo sapiens) (UniProt Q01094); experiment: ATG_E2F_CIS: Attagene CIS-FACTORIAL HepG2 Assay for human E2F Transcription Factor 1 (AID 2282935); conditions: HepG2 Attagene cis-reporter, E2F reporter RNA transcripts; actives raise or lower the signal
Method in brief: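 Transient MRTU transfection of HepG2; 24 h compound exposure; RNA → oligo(dT) RT → PCR → FAM label → HpaI cut → CE fluorescence. Gain/loss of signal fit against DMSO.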

[11] = ATG_M_61_CIS: Attagene CIS-FACTORIAL HepG2 Assay for M61 Transcription Factor (Internal Marker) (AID 2282937); conditions: HepG2 Attagene CIS-FACTORIAL M61 internal marker reporter; actives raise or lower the signal
Method in brief: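 HepG2 cells transiently transfected with multiplexed cis-promoter reporter units reporting endogenous transcription factor activity, measured 24 h after dosing. Reporter mRNA quantified by RT-PCR and capillary electrophoresis; bidirectional fit against DMSO baseline.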

[12] = ATG_EGR_CIS: Attagene CIS-FACTORIAL HepG2 Assay for human Early Growth Response 1 (EGR1) (AID 2282938); conditions: HepG2 Attagene CIS-FACTORIAL EGR reporter mRNA; actives raise or lower the signal
Method in brief: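 HepG2 cells transiently transfected with cis-element-driven multiplexed reporter units, dosed for 24 h. EGR1-element reporter mRNA quantified by RT-PCR, 6-FAM labelling, HpaI digestion and capillary electrophoresis; bidirectional fit versus DMSO.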

[13] = ATG_M_19_CIS: Attagene CIS-FACTORIAL HepG2 Assay for M19 Transcription Factor (Internal Marker) (AID 2282939); conditions: HepG2 Attagene CIS-FACTORIAL M19 internal marker reporter; actives raise or lower the signal
Method in brief: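 HepG2 cells transiently transfected with cis-regulated multiple reporter transcription units were dosed for 24 h; reporter mRNA was quantified by RT-PCR, 6-FAM primer-extension labelling, HpaI digestion and capillary electrophoresis, with bidirectional fitting against DMSO baseline.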

[14] = target: Hepatocyte nuclear factor 3-beta (Homo sapiens) (UniProt Q9Y261); experiment: ATG_FoxA2_CIS: Attagene CIS-FACTORIAL HepG2 Assay for human Forkhead box A2 (FOXA2) (AID 2282942); conditions: HepG2 cis-reporter transcription factor activity, 24 h; actives raise or lower the signal
Method in brief: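 HepG2 transiently transfected with a multiplexed cis-promoter reporter library read endogenous FOXA2 activity. After 24 h compound exposure, reporter mRNA was quantified by RT-PCR, HpaI digestion and capillary electrophoresis. Bidirectional fit against DMSO.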

[15] = ATG_FoxO_CIS: Attagene CIS-FACTORIAL HepG2 Assay for human Forkhead box O (FoxO) (AID 2282943); conditions: HepG2 Attagene cis-reporter, FoxO element, mRNA; actives raise or lower the signal
Method in brief: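 Transfected HepG2 reporter cells exposed to test chemical for 24 h; reporter RNA measured by reverse transcription, PCR and fluorescent capillary electrophoresis; curves fitted for increases and decreases against DMSO.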

[16] = ATG_GATA_CIS: Attagene CIS-FACTORIAL HepG2 Assay for human GATA Binding Protein (AID 2282944); conditions: HepG2 GATA cis-element reporter, Attagene multiplex mRNA; actives raise or lower the signal
Method in brief: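 HepG2 cells transiently transfected with multiplexed cis-element reporter units reflecting endogenous transcription factor activity; reporter mRNA measured after 24 h dosing by RT-PCR, 6-FAM labeling, HpaI digestion and capillary electrophoresis. Bidirectional fitting versus DMSO baseline.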

[17] = ATG_GLI_CIS: Attagene CIS-FACTORIAL HepG2 Assay for human Zinc Finger Protein GLI1 (AID 2282945); conditions: HepG2, Attagene cis-factorial reporter mRNA, GLI element; actives raise or lower the signal
Method in brief: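 Transiently transfected HepG2 cells report endogenous transcription factor activity via cis-element-driven reporter units. After 24 h compound exposure, reporter mRNA was measured by RT-PCR with capillary electrophoresis; bidirectional fitting against DMSO baseline.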

[18] = ATG_Ets_CIS: Attagene CIS-FACTORIAL HepG2 Assay for human Erythroblast Transformation Specific (ETS) (AID 2282941); conditions: HepG2 ETS cis-reporter transcription, actives raise or lower the signal
Method in brief: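 Cis-regulated reporter mRNA induction in HepG2 (transient transfection), 24 h exposure, RT-PCR plus capillary electrophoresis detection; DMSO serves as negative control and baseline.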

[19] = ATG_E_Box_CIS: Attagene CIS-FACTORIAL HepG2 Assay for human Enhancer Box (E-box) (AID 2282936); conditions: HepG2 E-box cis-reporter transcription, actives raise or lower the signal
Method in brief: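 Transiently transfected HepG2, endogenous TF-driven reporters, 24 h dosing. Readout: RT-PCR plus capillary electrophoresis of fluorescent reporter fragments. Gain or loss of signal fitted bidirectionally against DMSO baseline.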

Measured: outcome

Chain of Hepatocyte nuclear factor 3-beta (Homo sapiens) (Q9Y261 whole entry, looked up): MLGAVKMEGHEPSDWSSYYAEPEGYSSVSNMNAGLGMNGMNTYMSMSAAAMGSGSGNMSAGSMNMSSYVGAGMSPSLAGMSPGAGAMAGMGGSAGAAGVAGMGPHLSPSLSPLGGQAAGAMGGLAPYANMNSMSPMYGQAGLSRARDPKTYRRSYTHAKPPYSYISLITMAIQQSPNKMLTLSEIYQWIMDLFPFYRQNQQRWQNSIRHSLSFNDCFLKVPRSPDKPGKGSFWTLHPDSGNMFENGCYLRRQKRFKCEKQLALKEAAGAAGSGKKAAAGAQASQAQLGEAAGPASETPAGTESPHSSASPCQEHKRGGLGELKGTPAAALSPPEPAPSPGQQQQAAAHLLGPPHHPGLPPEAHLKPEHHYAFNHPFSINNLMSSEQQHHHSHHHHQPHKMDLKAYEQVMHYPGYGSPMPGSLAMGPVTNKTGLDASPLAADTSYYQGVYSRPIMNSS
Chain of Retinoic acid receptor alpha (Homo sapiens) (P10276 whole entry, looked up): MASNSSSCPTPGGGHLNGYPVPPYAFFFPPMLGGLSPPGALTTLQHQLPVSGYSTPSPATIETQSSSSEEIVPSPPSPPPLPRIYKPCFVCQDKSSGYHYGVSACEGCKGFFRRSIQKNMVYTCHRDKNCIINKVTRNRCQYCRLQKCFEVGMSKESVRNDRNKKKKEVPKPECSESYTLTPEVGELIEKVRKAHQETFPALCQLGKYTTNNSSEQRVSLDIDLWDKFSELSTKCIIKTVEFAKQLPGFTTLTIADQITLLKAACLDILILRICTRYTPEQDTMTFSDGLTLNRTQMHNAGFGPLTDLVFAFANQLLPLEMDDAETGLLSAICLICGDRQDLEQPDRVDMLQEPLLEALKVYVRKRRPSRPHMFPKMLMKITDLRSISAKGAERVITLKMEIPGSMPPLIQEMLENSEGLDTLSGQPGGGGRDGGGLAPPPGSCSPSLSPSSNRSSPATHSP
Chain of Aryl hydrocarbon receptor (Homo sapiens) (P35869 whole entry, looked up): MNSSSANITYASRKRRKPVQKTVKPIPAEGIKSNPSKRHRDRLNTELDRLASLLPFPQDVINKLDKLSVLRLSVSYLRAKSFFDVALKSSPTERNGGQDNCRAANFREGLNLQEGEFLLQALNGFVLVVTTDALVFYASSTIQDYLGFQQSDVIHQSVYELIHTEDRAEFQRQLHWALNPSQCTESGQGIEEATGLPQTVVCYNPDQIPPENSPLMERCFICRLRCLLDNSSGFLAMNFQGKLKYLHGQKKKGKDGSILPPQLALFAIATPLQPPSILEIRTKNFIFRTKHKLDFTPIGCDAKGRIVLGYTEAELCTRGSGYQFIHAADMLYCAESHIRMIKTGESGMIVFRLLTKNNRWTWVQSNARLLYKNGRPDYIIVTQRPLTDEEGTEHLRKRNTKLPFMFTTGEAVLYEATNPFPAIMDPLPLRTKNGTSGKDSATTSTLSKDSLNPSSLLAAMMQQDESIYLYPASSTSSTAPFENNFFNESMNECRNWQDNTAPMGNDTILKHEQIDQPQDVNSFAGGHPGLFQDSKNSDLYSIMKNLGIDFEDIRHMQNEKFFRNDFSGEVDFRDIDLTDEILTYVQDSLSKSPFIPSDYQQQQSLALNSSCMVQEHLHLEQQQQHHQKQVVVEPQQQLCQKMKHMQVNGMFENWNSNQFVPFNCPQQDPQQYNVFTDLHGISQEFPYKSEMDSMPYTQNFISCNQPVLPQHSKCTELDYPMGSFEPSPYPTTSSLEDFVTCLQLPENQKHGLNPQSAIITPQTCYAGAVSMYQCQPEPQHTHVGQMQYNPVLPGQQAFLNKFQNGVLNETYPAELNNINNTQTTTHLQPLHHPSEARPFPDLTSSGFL
Chain of Transcription factor E2F1 (Homo sapiens) (Q01094 whole entry, looked up): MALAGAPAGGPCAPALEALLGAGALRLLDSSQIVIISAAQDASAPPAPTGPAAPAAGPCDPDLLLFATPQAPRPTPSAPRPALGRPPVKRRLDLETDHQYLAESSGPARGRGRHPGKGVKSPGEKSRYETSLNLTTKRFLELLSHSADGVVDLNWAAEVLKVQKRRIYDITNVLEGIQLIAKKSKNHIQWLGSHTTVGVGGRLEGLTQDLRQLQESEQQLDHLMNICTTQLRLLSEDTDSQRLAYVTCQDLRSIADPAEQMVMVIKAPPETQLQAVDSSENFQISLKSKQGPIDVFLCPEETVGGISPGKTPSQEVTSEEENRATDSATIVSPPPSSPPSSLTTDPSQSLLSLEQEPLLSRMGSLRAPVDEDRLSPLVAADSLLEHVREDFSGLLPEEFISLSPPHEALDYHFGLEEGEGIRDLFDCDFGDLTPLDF
Chain of CCAAT/enhancer-binding protein beta (Homo sapiens) (P17676 whole entry, looked up): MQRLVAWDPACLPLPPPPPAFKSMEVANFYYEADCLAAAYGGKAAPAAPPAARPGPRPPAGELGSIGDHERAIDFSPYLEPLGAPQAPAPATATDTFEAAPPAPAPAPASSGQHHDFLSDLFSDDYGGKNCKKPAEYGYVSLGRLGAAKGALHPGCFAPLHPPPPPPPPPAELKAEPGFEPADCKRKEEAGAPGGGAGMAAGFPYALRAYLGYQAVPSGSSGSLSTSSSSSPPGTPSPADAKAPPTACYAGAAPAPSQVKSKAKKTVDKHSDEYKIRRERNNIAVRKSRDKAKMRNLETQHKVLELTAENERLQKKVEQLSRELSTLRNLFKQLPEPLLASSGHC

CCCCCCOC(=O)CCC
inactive: [1] | [2] | [3] | [4] | [5] | [6] | [7] | [8] | [9] | [10] | [11] | [12] | [13] | [14] | [15] | [16] | [17]

CCCCCCC(C)(C)S
inactive: [1] | [2] | [3] | [4] | [5] | [6] | [7] | [8] | [9] | [10] | [11] | [12] | [13] | [18] | [14] | [15] | [16] | [17]

CCCCC(CC)C(=O)OC(C)C (stereo unspecified)
inactive: [1] | [2] | [3] | [4] | [5] | [6] | [7] | [8] | [9] | [19] | [11] | [12] | [13] | [18] | [14] | [15] | [16] | [17]

COc1ccccc1[N+](=O)[O-]
inactive: [1] | [2] | [3] | [4] | [5] | [6] | [7] | [8] | [9] | [10] | [12] | [13] | [18] | [14] | [15] | [17]

CC1(C)COCN1
inactive: [1] | [2] | [3] | [4] | [5] | [6] | [7] | [8] | [9] | [10] | [19] | [12] | [13] | [14] | [15] | [16] | [17]

c1ccc2[nH]cnc2c1
inactive: [1] | [2] | [3] | [4] | [5] | [6] | [7] | [8] | [9] | [10] | [12] | [13] | [18] | [14] | [15] | [16] | [17]

CCCCSCCCC
inactive: [1] | [2] | [3] | [4] | [5] | [6] | [7] | [8] | [9] | [10] | [19] | [12] | [13] | [18] | [14] | [15] | [16] | [17]

CC(=O)O[C@@H]1C[C@@H]2CC[C@@]1(C)C2(C)C
inactive: [1] | [2] | [3] | [4] | [5] | [6] | [7] | [8] | [9] | [10] | [12] | [13] | [14] | [15] | [17]
